From PubChem BioAssay AID1159580 (chemical genetic matrix, 2015)
The campaign covered roughly 5,500 compounds. About 2,000 (36%) were called active. About 18% were inconclusive and are not listed. Rule as the data show it: active = normalized growth mostly below about 0.91 (no sharp cut-off); inconclusive = no clear call, values can overlap the other calls; inactive = mostly above about 0.92. The list shows a part of the results.

Assay: chemical genetic growth profiling, strain panel (AID 1159580);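 also: tested at 20 µM; growth read once vehicle control cultures reached saturation at 30 °C; 1 = growth at the plate median or of vehicle wells; lower values mean less growth of the strain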
Conditions: growth OD
[1] = S. cerevisiae deletion strains, locus YAL013W, strain DEP1, hits give low values
[2] = S. cerevisiae deletion strains, locus YBR229C, strain ROT2, hits give low values
[3] = S. cerevisiae deletion strains, locus YDL101C, strain DUN1, hits give low values
[4] = S. cerevisiae deletion strains, locus YDR150W, strain NUM1, hits give low values
[5] = S. cerevisiae deletion strains, locus YEL061C, strain CIN8, hits give low values
[6] = S. cerevisiae deletion strains, locus YGR078C, strain PAC10, hits give low values
[7] = S. cerevisiae deletion strains, locus YHR030C, strain SLT2, hits give low values
[8] = S. cerevisiae deletion strains, locus YHR087W, strain rtc3, hits give low values
[9] = S. cerevisiae deletion strains, locus YJR043C, strain POL32, hits give low values
[10] = S. cerevisiae deletion strains, locus YJR075W, strain HOC1, hits give low values
[11] = S. cerevisiae deletion strains, locus YLR039C, strain RIC1, hits give low values
[12] = S. cerevisiae deletion strains, locus YLR058C, strain SHM2 (second series), hits give low values
[13] = S. cerevisiae deletion strains, locus YLR085C, strain ARP6, hits give low values
[14] = S. cerevisiae deletion strains, locus YLR262C, strain YPT6, hits give low values
[15] = S. cerevisiae deletion strains, locus YML094W, strain GIM5, hits give low values
[16] = S. cerevisiae deletion strains, locus YMR219W, strain ESC1, hits give low values
[17] = S. cerevisiae deletion strains, locus YMR263W, strain SAP30, hits give low values
[18] = S. cerevisiae deletion strains, locus YNL128W, strain TEP1, hits give low values
[19] = S. cerevisiae deletion strains, locus YNL153C, strain GIM3, hits give low values
[20] = S. cerevisiae deletion strains, locus YNL298W, strain CLA4 (second series), hits give low values
[21] = S. cerevisiae deletion strains, locus YNL322C, strain KRE1, hits give low values
[22] = S. cerevisiae deletion strains, locus YNR030W, strain Alg12, hits give low values
[23] = S. cerevisiae deletion strains, locus YPL055C, strain LGE1, hits give low values
[24] = S. cerevisiae deletion strains, locus YPL241C, strain CIN2, hits give low values
[25] = S. cerevisiae deletion strains, locus YPR135W, strain CTF4, hits give low values
[26] = S. cerevisiae deletion strains, locus YMR307W, strain GAS1, hits give low values
[27] = S. cerevisiae strains, strain wild type, hits give low values

Measured: normalized growth

COc1ccc(-c2ccc(C=C(C#N)C#N)s2)cc1
inactive: [1] 0.946 | S. cerevisiae deletion strains, locus YCL061C, strain MRC1, hits give low values 0.95 | [3] 0.95 | [4] 0.967 | [5] 0.922 | [7] 0.943 | [8] 0.939 | [9] 0.958 | [10] 1.01 | [12] 0.971 | [13] 0.912 | [14] 0.832 | [15] 0.899 | [16] 0.969 | [17] 0.974 | [18] 0.977 | [19] 0.938 | [20] 0.895 | [21] 0.964 | [22] 0.903 | [23] 0.932 | [24] 1.07 | [25] 0.948
active: [2] 0.918 | [6] 0.925 | [11] 0.757

COc1ccc(-n2c(-c3ccc(C)cc3)csc2=N)cc1
inactive: [1] 0.996 | [2] 1 | [3] 1 | [4] 1.02 | [5] 0.97 | [6] 1 | [7] 1.05 | [8] 0.995 | S. cerevisiae deletion strains, locus YJL187C, strain SWE1, hits give low values 0.985 | [9] 1.01 | [10] 1.01 | [11] 1.01 | [12] 1 | [13] 0.918 | [14] 1 | [15] 0.996 | [16] 1.01 | [17] 1.03 | [26] 1.03 | [18] 0.992 | [19] 1.03 | [20] 0.983 | [21] 1 | [22] 0.988 | [23] 1.03 | [24] 1.01 | [25] 1.24 | [27] 0.994

C[C@H](N)[C@H](O)c1ccccc1
inactive: S. cerevisiae deletion strains, locus YBR021W, strain FUR4, hits give low values 0.997 | [2] 1 | S. cerevisiae deletion strains, locus YCL029C, strain bik1, hits give low values 1 | S. cerevisiae deletion strains, locus YDL035C, strain GPR1, hits give low values 1.01 | S. cerevisiae deletion strains, locus YDL074C, strain BRE1, hits give low values 1.01 | [3] 0.949 | S. cerevisiae deletion strains, locus YDL134C, strain PPH21, hits give low values 1 | S. cerevisiae deletion strains, locus YDL185W, strain tfp1, hits give low values 0.991 | S. cerevisiae deletion strains, locus YDL192W, strain arf1, hits give low values 1 | S. cerevisiae deletion strains, locus YDR101C, strain arx1, hits give low values 1 | [4] 1.01 | S. cerevisiae deletion strains, locus YDR162C, strain NBP2, hits give low values 1.01 | S. cerevisiae deletion strains, locus YDR318W, strain mcm21, hits give low values 0.993 | S. cerevisiae deletion strains, locus YDR388W, hits give low values 0.993 | S. cerevisiae deletion strains, locus YDR502C, strain sam2, hits give low values 0.994 | [5] 1 | S. cerevisiae deletion strains, locus YER110C, hits give low values 0.997 | S. cerevisiae deletion strains, locus YER155C, strain BEM2, hits give low values 0.998 | S. cerevisiae deletion strains, locus YER167W, strain BCK2, hits give low values 1 | S. cerevisiae deletion strains, locus YGL078C, strain dbp3, hits give low values 0.996 | S. cerevisiae deletion strains, locus YGL086W, strain mad1, hits give low values 0.991 | S. cerevisiae deletion strains, locus YGL248W, strain PDE1, hits give low values 1 | [6] 1.01 | S. cerevisiae deletion strains, locus YGR135W, strain pre9, hits give low values 0.998 | S. cerevisiae deletion strains, locus YGR229C, strain SMI1, hits give low values 1 | S. cerevisiae deletion strains, locus YGR252W, strain gcn5, hits give low values 1.01 | [7] 1 | S. cerevisiae deletion strains, locus YHR079C, strain IRE1 (second series), hits give low values 0.997 | S. cerevisiae deletion strains, locus YHR094C, strain hxt1, hits give low values 0.996 | S. cerevisiae deletion strains, locus YHR129C, strain ARP1, hits give low values 1.01 | S. cerevisiae deletion strains, locus YHR200W, strain rpn10, hits give low values 0.995 | S. cerevisiae deletion strains, locus YIL066C, strain RNR3, hits give low values 1 | S. cerevisiae deletion strains, locus YIL073C, strain SPO22, hits give low values 1.03 | S. cerevisiae deletion strains, locus YIL125W, strain kgd1, hits give low values 0.994 | S. cerevisiae deletion strains, locus YIR030C, strain dcg1, hits give low values 0.996 | S. cerevisiae deletion strains, locus YJL095W, strain BCK1, hits give low values 1.02 | S. cerevisiae deletion strains, locus YJL134W, strain LCB3, hits give low values 1 | S. cerevisiae deletion strains, locus YJL168C, strain set2, hits give low values 0.995 | S. cerevisiae deletion strains, locus YJL187C, strain SWE1 (second series), hits give low values 1.01 | [9] 0.982 | S. cerevisiae deletion strains, locus YKL009W, strain mrt4, hits give low values 0.989 | S. cerevisiae deletion strains, locus YKL068W, hits give low values 0.999 | S. cerevisiae deletion strains, locus YKL085W, strain MDH1 (second series), hits give low values 0.989 | S. cerevisiae deletion strains, locus YKL085W, strain MDH1, hits give low values 0.989 | S. cerevisiae deletion strains, locus YKL190W, strain CNB1, hits give low values 1 | S. cerevisiae deletion strains, locus YKR001C, strain vps1, hits give low values 0.99 | [11] 0.993 | S. cerevisiae deletion strains, locus YLR058C, strain SHM2, hits give low values 1 | S. cerevisiae deletion strains, locus YLR102C, strain apc9, hits give low values 1 | [14] 1.01 | S. cerevisiae deletion strains, locus YLR268W, strain sec22, hits give low values 0.99 | S. cerevisiae deletion strains, locus YLR330W, strain CHS5, hits give low values 0.999 | S. cerevisiae deletion strains, locus YLR342W, strain FKS1 (second series), hits give low values 1.01 | S. cerevisiae deletion strains, locus YLR371W, strain rom2, hits give low values 1 | S. cerevisiae deletion strains, locus YLR418C, strain cdc73, hits give low values 0.978 | S. cerevisiae deletion strains, locus YML016C, strain PPZ1, hits give low values 1 | S. cerevisiae deletion strains, locus YML032C, strain rad52, hits give low values 0.984 | S. cerevisiae deletion strains, locus YML124C, strain tub3, hits give low values 0.998 | S. cerevisiae deletion strains, locus YMR078C, strain ctf18, hits give low values 0.993 | S. cerevisiae deletion strains, locus YMR223W, strain ubp8, hits give low values 1 | [17] 1 | [26] 0.983 | S. cerevisiae deletion strains, locus YNL067W, strain RPL9B, hits give low values 1 | [18] 1.01 | [19] 1 | S. cerevisiae deletion strains, locus YNL233W, strain BNI4, hits give low values 0.996 | S. cerevisiae deletion strains, locus YNL250W, strain rad50, hits give low values 0.984 | S. cerevisiae deletion strains, locus YNL271C, strain bni1, hits give low values 0.998 | S. cerevisiae deletion strains, locus YNL298W, strain CLA4, hits give low values 1 | S. cerevisiae deletion strains, locus YNL307C, strain MCK1, hits give low values 0.999 | [21] 1 | S. cerevisiae deletion strains, locus YNR052C, strain pop2, hits give low values 1 | S. cerevisiae deletion strains, locus YOL006C, strain TOP1, hits give low values 1.02 | S. cerevisiae deletion strains, locus YOL012C, strain htz1 1.73 | S. cerevisiae deletion strains, locus YOL147C, strain pex11, hits give low values 0.996 | S. cerevisiae deletion strains, locus YOR061W, strain CKA2, hits give low values 0.998 | S. cerevisiae deletion strains, locus YOR069W, strain VPS5, hits give low values 1 | S. cerevisiae deletion strains, locus YOR136W, strain idh2, hits give low values 0.996 | S. cerevisiae deletion strains, locus YOR144C, strain elg1, hits give low values 0.995 | S. cerevisiae deletion strains, locus YOR184W, strain ser1, hits give low values 0.985 | S. cerevisiae deletion strains, locus YOR316C, strain cot1, hits give low values 0.999 | [23] 1.01 | S. cerevisiae deletion strains, locus YPR119W, strain clb2, hits give low values 0.999 | S. cerevisiae deletion strains, locus YPR141C, strain kar3, hits give low values 0.996 | S. cerevisiae deletion strains, locus YPR163C, strain tif3, hits give low values 0.994 | S. cerevisiae deletion strains, locus YPR167C, strain met16, hits give low values 1 | S. cerevisiae deletion strains, strain wtn01, hits give low values 0.983 | [27] 1
